The subject of experiment [1] is NCBI gene 100848466. The experiment in a line: NVS_NR_bPR: NovaScreen (NVS) Nuclear Receptor Binding Assay for bovine Progextron Receptor (PR) (AID 2283343).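 As to AC50: actives lower bound radioligand signal below DMSO meaning displacement of the label.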 In outline: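 Steps: bovine uterine membranes were dosed with chemical alongside radioligand, incubated 18 hours, then radiodetected by scintillation counting. Initial testing used 25 uM in duplicate; confirmed actives were rerun as concentration series.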

Experiment [2] concerns the target Estrogen receptor (Homo sapiens) (UniProt P03372). The experiment is described as follows: NVS_NR_hER: NovaScreen (NVS) Nuclear Receptor Binding Assay for human Estrogen Receptor (ER) (AID 2283348). In outline:
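Radiodetection of ligand displacement in a lysate-based, cell-free format using MCF7 extracts, read at 18 hours. Duplicate 25 uM primary testing, then concentration series for actives.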

Experiment [3] shares this target. The experiment is described as follows: OT_ER_ERaERa_1440: Odyssey Thera (OT) 24-hour HEK293T Protein-Complementation Assay for Estrogen Receptor-alpha/-alpha Homodimer (AID 2283349).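 Also: hits raise fluorescence above DMSO for agonists and antagonists alike.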 A digest of the protocol: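 Stably transfected HEK293T; ERα LBD homodimer PCA. 24 h dosing, fluorescence intensity read, gain-of-signal vs DMSO.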
The target in experiment [4] is T1, Estrogen receptor (Homo sapiens) + Estrogen receptor beta (Homo sapiens) (UniProt P03372+Q92731). The experiment in a line: OT_ER_ERaERb_0480: Odyssey Thera (OT) 8-hour HEK293T Protein-Complementation Assay for Estrogen Receptor-alpha/-beta Heterodimer (AID 2283352). A digest of the protocol: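 Fluorescence increase from reconstituted reporter fragments, quantified by laser scanning cytometer, reflects ER-alpha/ER-beta heterodimer formation in human HEK293T cells. Exposure 8 h; positive-direction fitting against DMSO vehicle.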

Experiment [5] concerns the target Androgen Receptor/SRC-1 Co-activator, AR (gene 367) (UniProt P10275). The experiment in a line: OT_AR_ARSRC1_0960: Odyssey Thera (OT) 16-hour HEK293T Protein-Complementation Assay for Androgen Receptor/SRC-1 Co-activator (AID 2283353).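 Also: actives raise the signal above DMSO so potency reflects increased AR and SRC-1 complex.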 In outline: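 Sixteen-hour cell assay: Venus halves fused to AR and SRC-1 in HEK293T report binding. Images at 488/635 nm give an N/C ratio in the 488 nm channel over ≥400 cells, analysed as signal increase over DMSO.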

For experiment [6] the target is unchanged. The experiment in a line: OT_AR_ARSRC1_0480: Odyssey Thera (OT) 8-hour HEK293T Protein-Complementation Assay for Androgen Receptor/SRC-1 Co-activator (AID 2283354).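 Also: hits raise the complementation signal above DMSO so AC50 marks enhancers.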 In outline: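 After 8 h dosing, stably expressing HEK293T cells with split-Venus AR/SRC-1 fusions were imaged (488, 635nm). The 488nm N/C ratio per image gave the endpoint, analysed in the positive direction against DMSO.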

Experiment [7] addresses T1, Estrogen receptor (Homo sapiens) + Estrogen receptor beta (Homo sapiens). The experiment in a line: OT_ER_ERaERb_1440: Odyssey Thera (OT) 24-hour HEK293T Protein-Complementation Assay for Estrogen Receptor-alpha/-beta Homodimer (AID 2283356).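 Also: heteromer of ER alpha and ER beta binding domains; hits raise reporter fluorescence and both agonists and antagonists give an increase.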 In outline: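 Fragment complementation between ER alpha (310-547) and ER beta (263-489) ligand-binding domains in HEK293T cells; signal read 24 h post-dosing by laser scanning cytometer. Gain of fluorescence relative to DMSO fitted.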

Experiment [8] deals with Estrogen receptor beta (Homo sapiens) (UniProt Q92731). The experiment is described as follows: OT_ER_ERbERb_0480: Odyssey Thera (OT) 8-hour HEK293T Protein-Complementation Assay for Estrogen Receptor-beta/-beta Homodimer (AID 2283357).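 Also: active means signal gain over DMSO baseline.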 A digest of the protocol:
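Fluorescence gain from complemented reporter fragments on ER-beta LBD homodimer in HEK293T was quantified against DMSO controls after 8 h treatment, fixation in 4% formaldehyde and Draq5 staining.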

In experiment [9] the target is human Constitutive Androstane Receptor (CAR), NR1I3 (gene 9970) (UniProt Q14994). The experiment is described as follows: NVS_NR_hCAR_Antagonist: NovaScreen (NVS) Nuclear Receptor Binding Assay for human Constitutive Androstane Receptor Antagonism (CAR) (AID 2283344). A digest of the protocol:
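Single 25 uM duplicate primary screen, with concentration-series follow-up on actives. Cell-free binding format run in antagonist mode, TR-FRET signal taken 1 h post-dose; activity is signal loss relative to DMSO.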

In experiment [10] the target is bovine Estrogen Receptor (ER), ESR1 (gene 407238) (UniProt P49884). The experiment is described as follows: NVS_NR_bER: NovaScreen (NVS) Nuclear Receptor Binding Assay for bovine Estrogen Receptor (ER) (AID 2283345).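 Also: actives lower the bound radioligand count which means they displace the ER ligand.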 A digest of the protocol: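 Bovine uterine membranes; tritiated or iodinated radioligand; competitive displacement; 18 h; scintillation read; DMSO negative control; 25 uM duplicates, then concentration series for actives.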

In experiment [11] the target is Retinoic acid receptor alpha (Homo sapiens) (UniProt P10276). The experiment is described as follows: NVS_NR_hRAR_Antagonist: NovaScreen (NVS) Nuclear Receptor Binding Assay for human Retinoic Acid Alpha Receptor Antagonism (RAR) (AID 2283358). A digest of the protocol: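 Chemicals were first tested in duplicate at 25 uM, then actives in concentration series, in a cell-free TR-FRET antagonist binding format. Measurements were taken 2 hours after dosing and loss of signal was evaluated against DMSO controls.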

Experiment [12] concerns guinea pig Histamine Receptor (H2), gene 100729734. The experiment is described as follows: NVS_GPCR_gH2: NovaScreen (NVS) G Protein-Coupled Receptor Assay for guinea pig Histamine Receptor (H2) (AID 2283342). In outline:
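Guinea pig striatal membrane preparation with specific radioligand; bound counts measured by filtration and scintillation 1 h post-dosing, DMSO as baseline. Chemicals passing a 25 uM duplicate screen were titrated to a 50 uM maximum.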

The target of experiment [13] is chimpanzee Androgen Receptor (AR), AR (gene 747460) (UniProt O97775). The experiment in a line: NVS_NR_cAR: NovaScreen (NVS) Nuclear Receptor Binding Assay for chimpanzee Androgen Receptor (AR) (AID 2283346). A digest of the protocol: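 Cell-free radioligand displacement using receptor protein extracted from Sf9/Sf21 cells; bound radioligand measured by scintillation counting 72 hours after chemical dosing. Loss of signal versus DMSO baseline indicates binding; primary screen single-concentration in duplicate at 25 uM, actives followed in concentration series.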

Experiment [14] deals with Estrogen receptor (Homo sapiens) (UniProt P03372). The experiment is described as follows: OT_ER_ERaERa_0480: Odyssey Thera (OT) 8-hour HEK293T Protein-Complementation Assay for Estrogen Receptor-alpha/-alpha Homodimer (AID 2283351).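 Also: rise in fluorescence from reassembled reporter fragments on ERα LBD homodimer in nucleus or whole cell.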 A digest of the protocol: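 Measures ERα LBD (aa 310-547) homodimer complementation in stably transfected HEK293T at 8 h post-dose, with fluorescence intensity quantified on a laser scanning cytometer relative to DMSO controls.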

The target in experiment [15] is Bile acid receptor (Homo sapiens) (UniProt Q96RI1). The experiment in a line: NVS_NR_hFXR_Antagonist: NovaScreen (NVS) Nuclear Receptor Binding Assay for human Farnesoid X Receptor Antagonism (FXR) (AID 2283350). A digest of the protocol: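 Antagonist-format time-resolved FRET binding assay with extracted human receptor protein, read 1 hour after compound addition. Compounds first screened at 25 uM in duplicate, then actives tested in concentration series, with loss of signal relative to DMSO.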

“And” between values parts separate entries of the source, which are not always exact repeats. Identical values can stand only once. Inconclusive results are not listed. Some structures have more than one record in an assay (separate samples or runs), and their calls can disagree. The source made the active and inactive calls. The calls were made as follows: active = hit-call score of the fitted dose curve at least 0.9, where 1 is the maximum; inconclusive = response in the unintended direction; inactive = score below 0.9.

chimpanzee Androgen Receptor (AR), AR (gene 747460), sequence (O97775 whole entry, looked up): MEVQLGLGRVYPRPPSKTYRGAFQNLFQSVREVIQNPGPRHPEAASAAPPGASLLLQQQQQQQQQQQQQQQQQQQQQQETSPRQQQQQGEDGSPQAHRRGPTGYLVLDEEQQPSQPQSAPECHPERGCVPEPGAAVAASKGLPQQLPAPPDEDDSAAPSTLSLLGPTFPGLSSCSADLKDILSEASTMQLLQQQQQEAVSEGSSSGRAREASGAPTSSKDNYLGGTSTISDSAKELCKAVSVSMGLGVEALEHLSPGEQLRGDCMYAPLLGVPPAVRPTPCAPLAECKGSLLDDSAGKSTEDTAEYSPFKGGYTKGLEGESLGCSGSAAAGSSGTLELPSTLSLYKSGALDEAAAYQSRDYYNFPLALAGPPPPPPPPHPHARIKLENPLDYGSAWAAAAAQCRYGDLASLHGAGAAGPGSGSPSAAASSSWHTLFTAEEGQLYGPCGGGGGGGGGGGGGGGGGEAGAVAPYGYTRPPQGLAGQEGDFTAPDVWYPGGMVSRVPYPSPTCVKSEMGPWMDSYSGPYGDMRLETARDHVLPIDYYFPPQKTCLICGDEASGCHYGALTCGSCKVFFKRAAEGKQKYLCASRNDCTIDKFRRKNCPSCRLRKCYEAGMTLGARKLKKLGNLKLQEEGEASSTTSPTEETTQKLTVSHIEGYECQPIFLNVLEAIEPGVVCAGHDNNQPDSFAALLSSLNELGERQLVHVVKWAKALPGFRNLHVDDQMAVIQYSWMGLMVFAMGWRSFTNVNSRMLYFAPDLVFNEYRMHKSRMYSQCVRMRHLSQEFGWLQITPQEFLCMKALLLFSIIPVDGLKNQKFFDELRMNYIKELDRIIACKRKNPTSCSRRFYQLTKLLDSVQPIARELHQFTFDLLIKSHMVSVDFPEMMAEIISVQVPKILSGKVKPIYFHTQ
Estrogen receptor (Homo sapiens), sequence (P03372 whole entry, looked up, the tested form may be a part): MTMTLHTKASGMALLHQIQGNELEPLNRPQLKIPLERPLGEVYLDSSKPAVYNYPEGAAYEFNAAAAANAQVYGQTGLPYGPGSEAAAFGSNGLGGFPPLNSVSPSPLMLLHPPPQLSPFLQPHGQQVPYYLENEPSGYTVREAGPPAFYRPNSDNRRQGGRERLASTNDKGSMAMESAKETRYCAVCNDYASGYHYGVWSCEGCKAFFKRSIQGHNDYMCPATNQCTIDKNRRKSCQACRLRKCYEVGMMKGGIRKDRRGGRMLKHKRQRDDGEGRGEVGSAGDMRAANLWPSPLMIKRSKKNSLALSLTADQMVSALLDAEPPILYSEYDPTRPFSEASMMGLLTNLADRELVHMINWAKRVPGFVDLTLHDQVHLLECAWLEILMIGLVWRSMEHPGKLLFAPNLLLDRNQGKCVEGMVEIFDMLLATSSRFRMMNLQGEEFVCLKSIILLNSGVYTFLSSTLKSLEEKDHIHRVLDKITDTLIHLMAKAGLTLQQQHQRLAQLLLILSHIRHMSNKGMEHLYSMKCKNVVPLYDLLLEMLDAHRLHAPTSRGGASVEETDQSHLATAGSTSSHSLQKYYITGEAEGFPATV
T1 sequence (P03372 whole entry, looked up, the tested form may be a part): as above
T1 sequence (Q92731 whole entry, looked up, the tested form may be a part): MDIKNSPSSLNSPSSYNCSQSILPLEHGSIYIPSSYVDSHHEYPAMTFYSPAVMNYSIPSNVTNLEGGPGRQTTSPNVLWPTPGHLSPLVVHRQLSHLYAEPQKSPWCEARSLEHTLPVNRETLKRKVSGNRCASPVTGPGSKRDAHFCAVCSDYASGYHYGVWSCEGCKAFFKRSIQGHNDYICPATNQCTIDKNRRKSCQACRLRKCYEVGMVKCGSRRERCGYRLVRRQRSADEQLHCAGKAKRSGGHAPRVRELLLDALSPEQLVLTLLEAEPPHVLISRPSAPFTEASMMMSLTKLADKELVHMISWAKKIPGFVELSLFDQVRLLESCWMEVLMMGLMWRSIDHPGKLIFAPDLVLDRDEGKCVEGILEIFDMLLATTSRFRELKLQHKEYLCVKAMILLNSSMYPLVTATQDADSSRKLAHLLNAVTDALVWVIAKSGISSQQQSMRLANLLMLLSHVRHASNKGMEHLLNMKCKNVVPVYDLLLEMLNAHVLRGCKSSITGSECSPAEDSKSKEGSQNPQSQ
human Constitutive Androstane Receptor (CAR), NR1I3 (gene 9970), sequence (Q14994 whole entry, looked up): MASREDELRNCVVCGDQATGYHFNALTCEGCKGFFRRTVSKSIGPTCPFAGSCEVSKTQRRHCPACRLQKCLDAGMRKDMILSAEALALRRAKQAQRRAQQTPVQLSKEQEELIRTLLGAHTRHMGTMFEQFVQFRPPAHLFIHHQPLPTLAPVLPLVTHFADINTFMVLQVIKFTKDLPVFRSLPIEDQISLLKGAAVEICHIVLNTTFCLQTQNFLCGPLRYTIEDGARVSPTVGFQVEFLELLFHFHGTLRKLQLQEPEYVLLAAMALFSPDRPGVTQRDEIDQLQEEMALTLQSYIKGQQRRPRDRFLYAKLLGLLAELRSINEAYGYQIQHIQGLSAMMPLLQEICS
Androgen Receptor/SRC-1 Co-activator, AR (gene 367), sequence (P10275 whole entry, looked up, the tested form may be a part): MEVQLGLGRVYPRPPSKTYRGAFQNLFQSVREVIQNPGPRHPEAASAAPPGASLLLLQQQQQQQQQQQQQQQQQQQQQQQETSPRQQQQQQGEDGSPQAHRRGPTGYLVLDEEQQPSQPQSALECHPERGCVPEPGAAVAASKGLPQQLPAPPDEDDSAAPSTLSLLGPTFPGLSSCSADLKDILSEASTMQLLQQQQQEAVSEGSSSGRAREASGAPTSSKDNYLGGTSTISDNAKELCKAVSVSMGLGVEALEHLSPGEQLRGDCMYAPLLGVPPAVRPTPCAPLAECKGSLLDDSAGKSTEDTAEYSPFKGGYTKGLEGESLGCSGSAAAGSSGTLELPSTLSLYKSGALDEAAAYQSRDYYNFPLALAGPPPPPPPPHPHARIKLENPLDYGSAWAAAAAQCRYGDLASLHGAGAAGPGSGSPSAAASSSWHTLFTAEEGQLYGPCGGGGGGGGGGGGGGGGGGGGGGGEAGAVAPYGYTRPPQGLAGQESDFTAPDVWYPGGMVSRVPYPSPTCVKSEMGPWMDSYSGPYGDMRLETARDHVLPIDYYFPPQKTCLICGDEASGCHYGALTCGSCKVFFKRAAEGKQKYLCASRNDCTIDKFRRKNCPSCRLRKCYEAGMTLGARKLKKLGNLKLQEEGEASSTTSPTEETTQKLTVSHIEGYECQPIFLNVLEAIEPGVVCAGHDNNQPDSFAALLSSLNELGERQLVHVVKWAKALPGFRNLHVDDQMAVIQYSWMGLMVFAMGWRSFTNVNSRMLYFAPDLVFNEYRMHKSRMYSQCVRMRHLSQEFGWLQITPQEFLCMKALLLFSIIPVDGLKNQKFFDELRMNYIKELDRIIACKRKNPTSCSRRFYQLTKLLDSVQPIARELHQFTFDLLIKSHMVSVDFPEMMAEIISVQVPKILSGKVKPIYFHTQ
bovine Estrogen Receptor (ER), ESR1 (gene 407238), sequence (P49884 whole entry, looked up): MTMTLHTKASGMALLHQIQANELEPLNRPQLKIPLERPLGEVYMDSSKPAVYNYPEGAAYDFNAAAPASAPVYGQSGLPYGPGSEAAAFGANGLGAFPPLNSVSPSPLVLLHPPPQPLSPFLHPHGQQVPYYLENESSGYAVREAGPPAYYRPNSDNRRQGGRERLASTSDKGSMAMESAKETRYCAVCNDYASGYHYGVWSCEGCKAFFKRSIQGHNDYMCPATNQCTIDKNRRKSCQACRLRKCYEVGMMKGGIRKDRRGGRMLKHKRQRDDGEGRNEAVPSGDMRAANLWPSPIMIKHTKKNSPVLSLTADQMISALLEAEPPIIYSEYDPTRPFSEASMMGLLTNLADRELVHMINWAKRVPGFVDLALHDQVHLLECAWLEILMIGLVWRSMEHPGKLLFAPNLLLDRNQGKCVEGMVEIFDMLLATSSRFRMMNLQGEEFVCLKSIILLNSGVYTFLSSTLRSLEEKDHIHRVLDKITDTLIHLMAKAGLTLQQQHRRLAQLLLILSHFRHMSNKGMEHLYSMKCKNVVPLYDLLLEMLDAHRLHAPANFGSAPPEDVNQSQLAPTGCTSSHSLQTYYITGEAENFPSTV
Retinoic acid receptor alpha (Homo sapiens), sequence (P10276 whole entry, looked up): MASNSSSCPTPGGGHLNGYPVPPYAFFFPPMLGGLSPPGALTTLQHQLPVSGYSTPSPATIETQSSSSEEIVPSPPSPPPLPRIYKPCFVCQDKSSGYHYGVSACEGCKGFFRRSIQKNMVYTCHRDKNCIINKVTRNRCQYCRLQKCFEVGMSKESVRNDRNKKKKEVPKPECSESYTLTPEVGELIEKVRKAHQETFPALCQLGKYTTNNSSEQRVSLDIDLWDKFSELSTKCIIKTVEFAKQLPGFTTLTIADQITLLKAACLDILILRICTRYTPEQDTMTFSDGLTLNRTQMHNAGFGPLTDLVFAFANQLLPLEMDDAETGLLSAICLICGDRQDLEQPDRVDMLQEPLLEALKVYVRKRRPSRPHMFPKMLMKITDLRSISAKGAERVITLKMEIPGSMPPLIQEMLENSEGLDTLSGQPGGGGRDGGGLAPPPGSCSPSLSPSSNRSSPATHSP

For the compound `C[C@H]1[C@H](c2ccc(Cl)cc2)SC(=O)N1C(=O)NC1CCCCC1`, the compound was classed as inactive in experiment [1], in experiment [2], in [3], in [4], in [6] and in [7]. Moreover, in experiment [8], the result was inactive. For the same compound, the AC50 in experiment [5] is 67.7 µM (active).

With `CC1(C)C(C=C(Cl)Cl)C1C(=O)OC(C#N)c1ccc(F)c(Oc2ccccc2)c1` (stereo unspecified), the call in experiment [1], in [9], in experiment [10], in experiment [2], in experiment [3] and in experiment [4] was inactive. For the same compound, the result in experiment [7] and in [11] was inactive.

Consider `ClC1C(Cl)C(Cl)C(Cl)C(Cl)C1Cl` (stereo unspecified), for which the result in experiment [1] and in [8] was inactive. The AC50 in [8] is 50 µM (active).

As to `O=C(O)C(F)(F)C(F)(F)C(F)(F)C(F)(F)C(F)(F)C(F)(F)C(F)(F)F`, the call in experiment [1] and in experiment [8] was inactive.

With `CCOCN(C(=O)CCl)c1c(C)cccc1CC`, the compound was classed as inactive in experiment [12], in experiment [3], in experiment [14] and in experiment [7]. Also, the AC50 in experiment [9] is 13.9 µM (active); in experiment [13], 15.5 µM (active).

As for `COc1nn(CSP(=S)(OC)OC)c(=O)s1`, the call in [1], in [3], in experiment [14], in experiment [4], in experiment [7] and in experiment [8] was inactive. Further, in experiment [9], the AC50 is 18.3 µM (active).

Take `O=[N+]([O-])/N=C1\NCCN1Cc1ccc(Cl)nc1`: the result in [1], in experiment [2], in [3], in experiment [15], in experiment [14] and in experiment [4] was inactive. The call in experiment [5], in [7], in [8] and in experiment [11] was inactive.

For `CNC(=O)Oc1ccccc1OC(C)C`, the result in [9], in [10], in experiment [3], in experiment [14], in [4] and in experiment [7] was inactive. Also, the outcome in experiment [8] was inactive.

With `COP(=S)(OC)Oc1ccc(SC)c(C)c1`, the AC50 in experiment [1] is 16.3 µM (active). For the same compound, the compound was called inactive in experiment [10], in experiment [2], in experiment [3], in experiment [14], in experiment [4] and in experiment [7]. Moreover, the compound was classed as inactive in experiment [8].

Take `CC(C)(C)C(O)C(Oc1ccc(Cl)cc1)n1cncn1` (stereo unspecified): the half-maximal activity concentration (AC50) was 39.8 µM (active) in experiment [1]; 19.6 µM (active) and 25 µM (active) and 20.5 µM (active) in [13]; 67.3 µM (active) in [8]. The compound was called inactive in experiment [9] and in experiment [11].

As for `O=C1c2ccccc2C(=O)N1SC(Cl)(Cl)Cl`, the call in experiment [9], in experiment [10], in experiment [3], in experiment [14], in [4] and in [8] was inactive. In experiment [11], the compound was called inactive.
